# Assay results from PubChem BioAssay AID1900 (Broad Institute, 2009).
# The whole screen tested about 3,200 compounds, of which about 2,900 (91%) were called active.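 How the source made its calls: active means fitted half-maximal effect concentration at most a set number of log units above the top dose; inactive means fitted half-maximal concentration further above the top dose.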 The set was probably picked from earlier hits. The list shows a part of the results. Measured potencies and affinities stand elsewhere.
# Test: Streptococcus pyogenes SK(-)GAS viability under kanamycin – luminescence, BacTiterGlo, confirmation, counter-screen for streptokinase expression inhibitor project, dose response (AID 1900)
# Conditions: 6 h; at 15 µM (top of the series)
row,SMILES,"activity change, negative = inhibition"
1,FC(F)Oc1ccccc1C1CC(c2ccc(Br)s2)Nc2ncnn21 (configuration not stated),-52.4% (active)
2,O=C(Nc1cccc(-c2nc3ccccc3[nH]2)c1)c1ccc(C(=O)Nc2cccc(-c3nc4ccccc4[nH]3)c2)cc1,-32.9% (active)
3,CC(C)(C)c1csc(NNC(=O)c2ccc(Br)cc2)n1,-78.7% (active)
4,O=C(Nc1ccccc1Sc1ccccc1)c1ccccc1F,-63% (active)
5,COc1ccccc1N=c1oc2cc(O)ccc2cc1C(N)=O,-48.9% (active)
6,N#C/C(=C\c1ccc(/C=C(/C#N)c2nn(CCO)c(N)c2C#N)cc1)c1nn(CCO)c(N)c1C#N,-56% (active)
7,COc1cccc2sc(Nc3nnc(-c4ccccc4Cl)o3)nc12,-41.8% (active)
